Hits are enriched below; roughly 1.2% of the tested compounds scored in any of these assays.
RGS4-Gao reg: modulators of RGS4 binding to Galphao, primary screen, biochemical, multiplexed bead flow cytometry | Guanine nucleotide-binding protein G(o) subunit alpha (Homo sapiens), P09471 | actives lie on both sides | binding response (% of control), % at 10 µM | actives 0.33% (n = 220,000) | AID 1415, 2008; in the data active means binding response below about 49% or above about 150%; inactive means in between;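 further: fluorescent Galphao activated with aluminum fluoride binding bead-coupled RGS4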
RGS16-Gao: modulators of RGS16 binding to Galphao, primary screen, biochemical, human proteins, multiplexed bead flow cytometry. bead-based flow cytometry RGS16-Galphao binding, fluorescence; actives lie on both sides. binding response (% of control), % at 10 µM. actives 0.38% (n = 220,000). AID 1441, 2008; call rule not given here;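 further: Galphao activated by GDP with aluminum fluoride before binding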
GSH bead fluor: compound fluorescence on glutathione beads, profiling panel, artefact control, biophysical, 488/530 nm, flow cytometry | fluorescence (KMESF) at 10 µM | GSH beads flow cytometry, compound fluorescence 488/530 nm; hits give high values | actives 0.25% (n = 190,000); in the data active means fluorescence above about 89;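 further: glutathione beads carrying GST-tagged Bcl family fusion proteins plus one bare bead set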
RGS8-Gao: RGS8-Galphao binding modulators, primary screen, biochemical, multiplexed bead flow cytometry. response (percent of control binding), % at 10 µM. actives lie on both sides. Guanine nucleotide-binding protein G(o) subunit alpha (Homo sapiens), P09471. actives 0.34% (n = 220,000). AID 1423, 2008; in the data active means response below about 60% or above about 140%; inactive means in between;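 further: Galphao activated as the GDP aluminium fluoride complex binding bead-coupled RGS8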
RGS7-Gao reg: RGS7-Galphao binding modulators, primary screen, biochemical, multiplexed bead flow cytometry; binding response (% of control), % at 10 µM; actives 0.35% (n = 220,000); Guanine nucleotide-binding protein G(o) subunit alpha (Homo sapiens), P09471; AID 1439, 2008; actives lie on both sides; in the data active means binding response below about 49% or above about 150%; inconclusive means no clear call, values can overlap the other calls; inactive means in between;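 further: fluorescent Galphao held in activated GDP-AlF4 state binding bead-coupled RGS7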
Avidin fluor: green autofluorescence of compounds with avidin beads – biophysical, 488/530 nm, flow cytometry, artefact control, profiling panel; actives 0.38% (n = 220,000); fluorescence (KMESF) at 10 µM; compound fluorescence 488/530 nm; hits give high values; in the data active means fluorescence above about 47
Avidin counter: disruption of biotin probe capture by avidin, counter-screen for RGS protein interaction modulators, biochemical, flow cytometry, bead-based. shares compounds with RGS16-Gao. streptavidin beads, fluorescein-biotin binding. 1,700 tested, under 10 active. AID 1783, 2009. inhibition, % at 10 µM;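 active means inhibition above 50%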;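 further: median green fluorescence of gated singlet beads compared with DMSO control wells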
RGS8-Gao confirm: RGS8-Galphao binding modulators, confirmation, biochemical, multiplexed bead flow cytometry, single concentration. actives 3% (n = 1,700). bead-based flow cytometry RGS8-Galphao binding, fluorescence; actives lie on both sides. shares compounds with RGS16-Gao. binding response (% of control), % at 10 µM. AID 1836, 2009; in the data active means binding response below about 72% or above about 130%; inactive means in between;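 further: Galphao activated as GDP AlF4 complex before binding bead RGS8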
RGS7-Gao confirm: RGS7-Galphao binding modulators, confirmation, biochemical, multiplexed bead flow cytometry, single concentration | shares compounds with RGS16-Gao | bead-based flow cytometry RGS7-Galphao binding; actives lie on both sides | response (percent of control binding), % at 10 µM | actives 7.8% (n = 1,700) | AID 1837, 2009; in the data active means response below about 75% or above about 130%; inactive means in between;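 further: fluorescent Galphao activated with GDP and aluminum fluoride binding bead-coupled RGS7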
RGS16-Gao conf: modulators of RGS16-Galphao protein binding, confirmation, biochemical, single concentration, multiplexed bead flow cytometry; shares compounds with RGS16-Gao; bead-based flow cytometry; actives lie on both sides; response (% of control binding), % at 10 µM; actives 4% (n = 1,700); AID 1838, 2009; in the data active means response below about 74% or above about 130%; inactive means in between;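 further: Galphao activated as the GDP aluminium fluoride complex binding bead-coupled RGS16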
RGS4-Gao confirm: modulators of RGS4-Galphao protein binding, confirmation, biochemical, single concentration, multiplexed bead flow cytometry; actives lie on both sides; actives 4% (n = 1,700); shares compounds with RGS16-Gao; binding response (% of control), % at 10 µM; in the data active means binding response below about 74% or above about 130%; inactive means in between
RGS19-Gao conf: regulators of RGS19-Galphao binding, confirmation, biochemical, single point, multiplexed bead flow cytometry. shares compounds with RGS16-Gao. bead-based flow cytometry RGS19-Galphao binding; actives lie on both sides. actives 5% (n = 1,700). response (percent of control binding), % at 10 µM. AID 1841, 2009; in the data active means response below about 50% or above about 160%; inactive means in between
Target sequence (P09471 whole entry, looked up): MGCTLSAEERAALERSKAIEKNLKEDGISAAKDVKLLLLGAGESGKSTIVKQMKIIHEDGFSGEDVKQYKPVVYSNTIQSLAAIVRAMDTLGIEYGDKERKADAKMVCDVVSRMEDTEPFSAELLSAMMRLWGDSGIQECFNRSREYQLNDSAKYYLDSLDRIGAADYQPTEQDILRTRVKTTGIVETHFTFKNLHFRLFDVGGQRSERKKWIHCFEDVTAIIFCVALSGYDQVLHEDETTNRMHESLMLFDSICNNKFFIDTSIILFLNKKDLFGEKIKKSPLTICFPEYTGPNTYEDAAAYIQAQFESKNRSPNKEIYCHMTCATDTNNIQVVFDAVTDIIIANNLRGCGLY
Target sequence (P49795 whole entry, looked up): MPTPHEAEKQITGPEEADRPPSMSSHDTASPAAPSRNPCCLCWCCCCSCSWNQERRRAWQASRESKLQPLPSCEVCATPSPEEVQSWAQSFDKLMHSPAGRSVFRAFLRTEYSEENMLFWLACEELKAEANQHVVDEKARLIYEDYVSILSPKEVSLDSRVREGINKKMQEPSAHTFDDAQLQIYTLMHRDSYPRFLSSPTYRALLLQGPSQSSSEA
Hits are given with their value; i = inactive; ? = inconclusive; nt = no result given; [ ] = remark or other dose.

SMILES	RGS4-Gao reg	RGS16-Gao	GSH bead fluor	RGS8-Gao	RGS7-Gao reg	Avidin fluor	Avidin counter	RGS8-Gao confirm	RGS7-Gao confirm	RGS16-Gao conf	RGS4-Gao confirm	RGS19-Gao conf
CSc1nnc(NC(=O)c2ccc(C)c(S(=O)(=O)N3CCOCC3)c2)s1	18	9.3	i	12	14	i	i	i	i	i	i	i
O=C(CN(Cc1ccccc1)S(=O)(=O)c1ccccc1)N1CCOCC1	i	i	i	i	i	i	nt	nt	nt	nt	nt	nt
CN(CC(=O)N1CCN(c2ncccn2)CC1)S(=O)(=O)c1ccc(Cl)cc1	i	i	i	i	i	i	nt	nt	nt	nt	nt	nt
Fc1cccc(Cc2noc(CN3CCCCC3c3ccccn3)n2)c1 (stereo not drawn)	i	i	i	i	i	i	nt	nt	nt	nt	nt	nt
O=C(Nc1ccc2oc(=O)ccc2c1)c1ccc(-c2cccc(Cl)c2)o1	i	i	nt	i	?	i	nt	nt	nt	nt	nt	nt
Cc1ccc(N2CN(Cc3cccnc3)CNC2=S)cc1	i	i	i	i	i	i	nt	nt	nt	nt	nt	nt
Cc1ccc2c(C(=O)CN3CCN(c4ccccc4)CC3)c(C)[nH]c2c1	i	i	i	i	i	i	nt	nt	nt	nt	nt	nt
O=C(NCc1ccccn1)c1nnc(Cc2ccc(Cl)cc2)o1	i	i	i	i	i	i	nt	nt	nt	nt	nt	nt
COc1ccc(OCCOC(=O)c2cccc(-n3cnnn3)c2)cc1	14.7	4.0	i	28.6	16.9	i	i	i	i	i	i	i
COc1cc(C)ccc1OCCOCCOc1ccccc1[N+](=O)[O-]	i	i	i	i	i	i	nt	nt	nt	nt	nt	nt
Cn1c(=O)c2c(=O)cc(N)[nH]c2n(C)c1=O	i	i	nt	i	?	i	i	i	i	i	i	i
CC(C)(C)c1nnc2sc(SC/C(O)=C(\C#N)c3nc4ccccc4[nH]3)nn2c1=O	177[activator]	178[activator]	i	148[activator]	161[activator]	i	i	i	i	i	i	i
Cc1ccc(-c2nnc(Nc3ccc4c(c3)nc(C)n4C)c3ccccc23)cc1	i	i	i	i	i	i	nt	nt	nt	nt	nt	nt

Compound activity: PubChem BioAssay, NMMLSC
